Hits are enriched below; roughly 1.2% of the tested compounds scored in any of these assays.
RGS16-Gao – modulators of RGS16 binding to Galphao, primary screen, biochemical, human proteins, multiplexed bead flow cytometry. Regulator of G-protein signaling 16 (Homo sapiens) + Guanine nucleotide-binding protein …. bead-based flow cytometry RGS16-Galphao binding, fluorescence; actives lie on both sides. hit rate 0.38% among 220,000. binding response (% of control), % at 10 µM;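 note: Galphao activated by GDP with aluminum fluoride before binding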
GSH bead fluor – compound fluorescence on glutathione beads, profiling panel, artefact control, biophysical, 488/530 nm, flow cytometry. AID 1776, 2009. fluorescence (KMESF) at 10 µM. GSH beads flow cytometry, compound fluorescence 488/530 nm; hits give high values. hit rate 0.25% among 190,000; in the data active = fluorescence above about 89;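 note: glutathione beads carrying GST-tagged Bcl family fusion proteins plus one bare bead set; values are compound well signal with DMSO vehicle wells as background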
Avidin fluor – green autofluorescence of compounds with avidin beads – biophysical, 488/530 nm, flow cytometry, artefact control, profiling panel; compound fluorescence 488/530 nm; hits give high values; fluorescence (KMESF) at 10 µM; hit rate 0.38% among 220,000; in the data active = fluorescence above about 47
RGS8-Gao reg – RGS8-Galphao binding modulators, primary screen, biochemical, multiplexed bead flow cytometry; hit rate 0.34% among 220,000; actives lie on both sides; response (percent of control binding), % at 10 µM; AID 1423, 2008; in the data active = response below about 60% or above about 140%; inactive = in between;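 note: Galphao activated as the GDP aluminium fluoride complex binding bead-coupled RGS8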
Target sequence (P09471 whole entry, looked up): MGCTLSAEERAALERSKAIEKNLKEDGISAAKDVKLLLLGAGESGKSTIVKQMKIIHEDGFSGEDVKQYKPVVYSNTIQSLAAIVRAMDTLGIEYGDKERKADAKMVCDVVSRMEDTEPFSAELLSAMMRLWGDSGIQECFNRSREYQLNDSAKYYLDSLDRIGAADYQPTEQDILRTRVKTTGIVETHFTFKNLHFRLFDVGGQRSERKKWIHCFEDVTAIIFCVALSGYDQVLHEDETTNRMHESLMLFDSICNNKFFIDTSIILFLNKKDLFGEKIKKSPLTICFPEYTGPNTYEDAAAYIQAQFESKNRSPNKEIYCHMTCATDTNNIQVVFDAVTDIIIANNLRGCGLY
RGS7-Gao – RGS7-Galphao binding modulators, primary screen, biochemical, multiplexed bead flow cytometry. Guanine nucleotide-binding protein G(o) subunit alpha (Homo sapiens), P09471. binding response (% of control), % at 10 µM. hit rate 0.35% among 220,000. actives lie on both sides; in the data active = binding response below about 49% or above about 150%; inconclusive = no clear call, values can overlap the other calls; inactive = in between;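 note: fluorescent Galphao held in activated GDP-AlF4 state binding bead-coupled RGS7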
RGS4-Gao reg – modulators of RGS4 binding to Galphao, primary screen, biochemical, multiplexed bead flow cytometry. hit rate 0.33% among 220,000. binding response (% of control), % at 10 µM. actives lie on both sides. Guanine nucleotide-binding protein G(o) subunit alpha (Homo sapiens), P09471; in the data active = binding response below about 49% or above about 150%; inactive = in between;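 note: fluorescent Galphao activated with aluminum fluoride binding bead-coupled RGS4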
RGS4-Gao HTS – modulators of RGS–Galpha-o binding, primary screen, biochemical, multiplexed beads, flow cytometry, RGS4/7/8/16/19 | hit rate 99% among 1,600 | shares compounds with RGS16-Gao | RGS4–Galpha-o binding response, % at 10 µM | multiplexed bead flow cytometry;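 note: fluorescently labeled Galpha-o bound to GDP with aluminium fluoride binding biotinylated RGS beads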
Target sequence (P09471 whole entry, looked up): as above
Target sequence (P49798 whole entry, looked up): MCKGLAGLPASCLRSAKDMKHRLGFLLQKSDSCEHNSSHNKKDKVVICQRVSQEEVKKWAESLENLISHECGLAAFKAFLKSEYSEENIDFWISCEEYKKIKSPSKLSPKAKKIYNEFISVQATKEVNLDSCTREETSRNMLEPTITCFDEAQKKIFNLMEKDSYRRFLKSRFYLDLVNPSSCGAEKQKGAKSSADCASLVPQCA
Biotin-avidin – disruption of biotin probe capture by avidin, counter-screen for RGS protein interaction modulators, biochemical, flow cytometry, bead-based; shares compounds with RGS16-Gao; streptavidin beads, fluorescein-biotin binding; inhibition, % at 10 µM; 1,700 tested, under 10 active; AID 1783, 2009;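 active = inhibition above 50%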;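 note: median green fluorescence of gated singlet beads compared with DMSO control wells; 0% = DMSO wells and 100% = complete loss of bead fluorescence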
RGS8-Gao confirm – RGS8-Galphao binding modulators, confirmation, biochemical, multiplexed bead flow cytometry, single concentration; shares compounds with RGS16-Gao; bead-based flow cytometry RGS8-Galphao binding, fluorescence; actives lie on both sides; binding response (% of control), % at 10 µM; hit rate 3% among 1,700; in the data active = binding response below about 72% or above about 130%; inactive = in between;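 note: Galphao activated as GDP AlF4 complex before binding bead RGS8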
RGS7-Gao confirm – RGS7-Galphao binding modulators, confirmation, biochemical, multiplexed bead flow cytometry, single concentration | response (percent of control binding), % at 10 µM | shares compounds with RGS16-Gao | hit rate 7.8% among 1,700 | AID 1837, 2009 | bead-based flow cytometry RGS7-Galphao binding; actives lie on both sides; in the data active = response below about 75% or above about 130%; inactive = in between;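 note: fluorescent Galphao activated with GDP and aluminum fluoride binding bead-coupled RGS7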
RGS16-Gao single – modulators of RGS16-Galphao protein binding, confirmation, biochemical, single concentration, multiplexed bead flow cytometry | shares compounds with RGS16-Gao | bead-based flow cytometry; actives lie on both sides | response (% of control binding), % at 10 µM | hit rate 4% among 1,700 | AID 1838, 2009; in the data active = response below about 74% or above about 130%; inactive = in between;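 note: Galphao activated as the GDP aluminium fluoride complex binding bead-coupled RGS16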
RGS4-Gao confirm – modulators of RGS4-Galphao protein binding, confirmation, biochemical, single concentration, multiplexed bead flow cytometry; binding response (% of control), % at 10 µM; hit rate 4% among 1,700; AID 1840, 2009; shares compounds with RGS16-Gao; actives lie on both sides; in the data active = binding response below about 74% or above about 130%; inactive = in between
RGS19-Gao conf – regulators of RGS19-Galphao binding, confirmation, biochemical, single point, multiplexed bead flow cytometry. shares compounds with RGS16-Gao. bead-based flow cytometry RGS19-Galphao binding; actives lie on both sides. response (percent of control binding), % at 10 µM. hit rate 5% among 1,700; in the data active = response below about 50% or above about 160%; inactive = in between;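 note: 100% = no compound control and 0% = blank background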
The depositor's hits bear a star; u = inconclusive; x = not tested or not shown; [ ] = another dose, or the depositor's remark. Unless noted, the rule behind the calls is not given here.

SMILES | RGS16-Gao | GSH bead fluor | Avidin fluor | RGS8-Gao reg | RGS7-Gao | RGS4-Gao reg | RGS4-Gao HTS | Biotin-avidin | RGS8-Gao confirm | RGS7-Gao confirm | RGS16-Gao single | RGS4-Gao confirm | RGS19-Gao conf
CC(C)CCN1CCN(Cc2cccc(C(F)(F)F)c2)CC1CCO (stereo unspecified) | 92 | 11 | 11 | 92 | 85 | 89 | x | x | x | x | x | x | x
Cc1scc(C(=O)NNC(=S)NCC2CCCO2)c1-c1ccccc1 (stereo unspecified) | 22* | 12 | 1 | 71 | 100 | 98 | 98* | 2 | 92 | 89 | 90 | 90 | 99
C/C(=N\NC(=O)Cc1cccn1C)c1cccs1 | 27 | 21 | -2 | 30* | 31* | 34* | x | -1 | 102 | 104 | 102 | 104 | 106
O=C(COC(=O)[C@@H]1CC(O)CN1S(=O)(=O)c1ccc2c(c1)OCCO2)NCc1ccc(F)cc1 (stereo partly specified) | 93 | 12 | 14 | 101 | u | 95 | x | x | x | x | x | x | x
C=CCS/C(N)=N\N=C\c1c(O)ccc2ccccc12 | 103 | x | 3 | 103 | u | 102 | x | x | x | x | x | x | x
CN(C)S(=O)(=O)c1ccc(C(=O)Nc2nnc(SCc3cccc(F)c3)s2)cc1 | 104 | 4 | 13 | 100 | 102 | 102 | x | x | x | x | x | x | x
CCOCC(=O)Nc1cccc(C(=O)OCC)c1 | 108 | 35 | 11 | 104 | 96 | 99 | x | x | x | x | x | x | x
Cc1ccc(-c2nn[nH]n2)o1 | 105 | 10 | 81* | 102 | 151*[activator] | 123 | 123* | 2 | 103 | 101 | 103 | 101 | 92
COc1ccc(N(CC(=O)Nc2cc(C)on2)S(=O)(=O)c2cc(C)ccc2C)cc1 | 93 | 25 | 26 | 97 | 99 | 100 | x | x | x | x | x | x | x
Clc1ccc(C2=CSC3=NCCN23)cc1Cl | -14* | 11 | 0 | 18* | -0.4* | -19* | x | 0 | 102 | 91 | 100 | 98 | 104
N#CC1=C(N)N=C(SCc2ccccc2)C(C(N)=O)C12CCCCC2 (stereo unspecified) | 268 | 7 | 5 | 142*[activator] | 107 | 108 | 108* | x | x | x | x | x | x
Cc1nc2ncnn2c(N2CCCC(C(=O)Nc3ccccc3Br)C2)c1C (stereo unspecified) | 109 | 19 | 6 | 103 | 108 | 100 | x | x | x | x | x | x | x
COC(=O)C1=C(C)N=c2s/c(=C3\C(=O)Nc4ccccc43)c(=O)n2C1c1ccccc1 (stereo unspecified) | 179*[activator] | 20 | 5 | 120 | 114 | 118 | 118* | 0 | 102 | 103 | 104 | 100 | 94
COc1ccc(NC(=O)CS(=O)(=O)c2cn(CC(=O)N3CCOCC3)c3ccccc23)cc1 | 96 | 25 | 9 | 100 | 91 | 98 | x | x | x | x | x | x | x
Cc1nccn1S(=O)(=O)c1ccc(Br)cc1Br | 127 | 10 | 92* | 114 | 168*[activator] | 145 | 145* | x | x | x | x | x | x
CCOC(=O)COc1ccc(C(=O)Nc2cccc(Cl)c2C)cc1 | 100 | 12 | 20 | 102 | 98 | 101 | x | x | x | x | x | x | x
CC(C)CCOc1cccc(OCC(=O)O)c1 | 352*[activator] | 63 | 84* | 130 | 375*[activator] | 422*[activator] | x | 4 | 97 | 72* | 87 | 85 | 58
O=C(Nc1ccc(Cl)cc1Cl)C1=Cc2ccccc2OC1 | 91 | 14 | 9 | 93 | 84 | 92 | x | x | x | x | x | x | x
OC(c1ccc(Cl)cc1)C(O)c1nc2ccccc2[nH]1 (stereo unspecified) | 303 | 60 | 4 | 141*[activator] | 109 | 121 | 121* | x | x | x | x | x | x
Cc1nnc(Nc2ccc3c(c2)ncn3C)c2ccccc12 | 220 | 25 | 13 | 146*[activator] | 114 | 115 | 115* | 1 | 108 | 107 | 106 | 104 | 107
O=C(NCc1ccccn1)NC1CCCCC1 | 95 | 8 | 3 | 101 | 99 | 102 | x | x | x | x | x | x | x
O=C(Cc1c[nH]c2ccccc12)N/N=C/c1ccc(F)cc1 | 21* | 14 | 7 | 78 | 87 | 92 | 92* | 1 | 104 | 99 | 103 | 105 | 102
O=C(/C=C/c1ccccc1)NNC(=O)C1CC1 | x | 41 | x | x | x | x | x | 0 | 95 | 98 | 93 | 94 | 107
O=C(Nc1ccccn1)NC1CCCCC1 | x | 32 | x | x | x | 199*[activator] | x | 0 | 101 | 102 | 102 | 104 | 111
CCN(CC)S(=O)(=O)c1cccc(C(=O)N/N=C/c2ccc(O)c(O)c2O)c1 | -61 | 1 | -1 | 51* | 31* | 43* | x | 1 | 64* | 61* | 57* | 63* | 16*
Cc1ccc(-c2nnc(Nc3ccc4c(c3)nc(C)n4C)c3ccccc23)cc1 | 100 | 12 | 32 | 100 | 97 | 98 | x | x | x | x | x | x | x
